The text below walks through data of PubChem BioAssay AID1986 (Sanford-Burnham Center for Chemical Genomics, 2009).

Out of some 290,000 compounds screened, about 890 (0.31%) were called active. Rule as the data show it: active = inhibition mostly above about 52% (no sharp cut-off); inactive = mostly below about 76%. Many of the other results were omitted from the sample, so actives are more common in it than they were.

This assay can be described thus: cell-free HIV fusion peptide-binding blockers – biochemical, uHTS, fluorescence dequenching, primary screen (AID 1986). Conditions: 30 min, stronger effect = higher value.
[1] abbreviates: measured here: repeat confirmation average inhibition, at 18.6 µM.

On to `Cc1ccc(Cc2c(C)[nH]c(=S)[nH]c2=O)cc1`, for which, under “at 20 µM”, the inhibition (commonly the relative decrease from the control value, in per cent) was 0.1% (inactive).

For `CCCCCOc1ccc(/C=c2\sc3nc(=O)c(-c4ccccc4)nn3c2=O)cc1OC`, the inhibition (at 20 µM) was 51.8% (active).

On to `COc1ccc(-c2nn(-c3ccccc3)cc2C(=O)N/N=C/c2ccc([N+](=O)[O-])o2)cc1`, for which the inhibition (at 20 µM) was 55.9% (inactive) and the inhibition under setting [1] was 0.9%.

As to `CC12C=CC(=O)C=C1CCC1C3CCC(O)(C(=O)CO)C3(C)CC3OC312` (stereo not given), the inhibition (at 20 µM) was -0.7% (inactive).

Take `O=C(O)c1c2c(nc3ccccc13)/C(=C/c1cccc([N+](=O)[O-])c1)CCC2`: the inhibition (at 20 µM) was 2.3% (inactive).

As for `O=C(N/N=C/c1ccc(-c2ccc(Cl)c(C(=O)O)c2)o1)c1cc2c(ccc3ccccc32)o1`, the inhibition (at 20 µM) was 50.3% (active).

Consider `CN(C)[C@@H]1C(=O)C(C(N)=O)=C(O)[C@@]2(O)C(=O)C3=C(O)c4c(O)ccc(Cl)c4[C@@H](O)[C@H]3C[C@@H]12`, for which the inhibition (at 20 µM) is 58.4% (active).

Consider `O=C(OCCN1C(=O)c2cccc3c(N4CCOCC4)ccc(c23)C1=O)c1ccccc1Cl`, for which the inhibition (at 20 µM) is 151% (inactive).

For `CC1=CC(=C(C#N)c2nc3ccccc3s2)C=C(C)N1c1ccc(F)cc1`, the inhibition (at 20 µM) was 66.4% (active).

For the compound `O=C(N/N=C/c1cccc([N+](=O)[O-])c1O)C(O)(c1ccccc1)c1ccccc1`, where the note is “at 20 µM”, the inhibition is 11% (inactive).

Regarding `Cn1c(SCC(=O)Nc2ccc3c(c2)OCCO3)nnc1C1CC1`, the inhibition (at 20 µM) is 0.2% (inactive).

For `Cc1ccc(/C=C(\C#N)C(=O)NCC2CCCO2)o1` (stereo not given), the inhibition (at 20 µM) was 0.2% (inactive).

Take `Cc1cc(N2C(=O)C(O)=C(C(=O)c3ccco3)C2c2ccc([N+](=O)[O-])cc2)no1` (stereo not given): under “at 20 µM”, the inhibition is 1.4% (inactive).

In the case of `COc1ccc(CCNC(=O)Cc2cc(OC)c(OC)cc2Br)cc1OC`, the inhibition (at 20 µM) is 1.9% (inactive).

Turning to `O=C1Nc2ccccc2OC1CC(=O)N1CCCC1` (stereo not given), the inhibition (at 20 µM) is -2.7% (inactive).

As to `COc1ccc(C(=O)Nc2ccnn2C2CCN(C(=O)c3cnsn3)CC2)cc1`, for the setting “at 20 µM”, the inhibition was -1.2% (inactive).

Turning to `Cc1cc(-c2csc(NC(=O)c3ccc(C#N)cc3)n2)c(C)n1Cc1ccccc1`, the inhibition (at 20 µM) is 15.9% (inactive).

For `Oc1c(C=Nc2cccnc2)sc2ccccc12`, where the note is “at 20 µM”, the inhibition is 1.4% (inactive).

`CCOC(=O)/C(=C\C=C1/Sc2ccccc2N1CC)C(C)=O`: the inhibition (at 20 µM) was 150% (inactive).

Take `O=C(Nc1ccc(O)cc1C(=O)O)c1ccc2c(c1)C(=O)N(Cc1ccco1)C2=O`: the inhibition (at 20 µM) is 24.6% (inactive).

As to `Cc1cc[n+](-c2nc3ccccc3nc2[N-]S(=O)(=O)c2ccccc2)cc1`, under “at 20 µM”, the inhibition is 12.1% (inactive).

In the case of `O=C(O)c1ccc(COc2ccccc2/C=C2\NC(=O)N(Cc3ccc(F)cc3)C2=O)cc1`, the inhibition (at 20 µM) is 37.2% (inactive).

Regarding `Cc1ccc(CN(C(=O)Cn2nnc3ccccc32)C(C(=O)NCc2ccco2)c2ccc(C)o2)cc1` (stereo not given), the inhibition (at 20 µM) was 0.4% (inactive).

Consider `O=C(O)CCCCCCCC(=O)O`, for which, for the setting “at 20 µM”, the inhibition is -0.3% (inactive).

As for `COc1ccc(Cl)cc1N1C(=O)CN(Cc2cc(OC)c(OC)c(OC)c2)C1=S`, under “at 20 µM”, the inhibition is 1% (inactive).

For `CSC1=NSC2=NC(=O)/C(=C\c3cccs3)C(=N)N12`, the inhibition (at 20 µM) is 45.4% (inactive).

Consider `CCc1ccc(-n2cccc2/C=C2/C(=N)N3C(=NC2=O)SN=C3S(C)(=O)=O)cc1`, for which, where the note is “at 20 µM”, the inhibition was 74.8% (active).

Regarding `Cc1ccc(NC(=O)CN2C(=O)S/C(=C\c3ccc(-c4cccc(C(=O)O)c4C)o3)C2=O)cc1`, the inhibition (at 20 µM) is 63.2% (active).

For the compound `N#C/C(=N\Nc1cccc([N+](=O)[O-])c1)C(=O)c1ccc(Br)cc1`, the inhibition (at 20 µM) is 63.4% (active).

Take `O=C1NC(=S)N(C(=O)c2ccc(F)cc2)/C1=C/c1ccccc1`: the inhibition is 79% (inactive) (at 20 µM) and 19.2% under setting [1].

In the case of `CN1CC2([N+](=O)[O-])CC=C(OCCO)C([N+](=O)[O-])(C1)C2` (stereo not given), the inhibition (at 20 µM) was 0.4% (inactive).

As to `O=C1S/C(=C\c2ccccc2)C(=O)N1CC(O)Cn1c2ccccc2c2ccccc21` (stereo not given), for the setting “at 20 µM”, the inhibition is 0.2% (inactive).

On to `CCC(C)NC(=O)c1ccccc1NC(=O)COc1ccc(OC)cc1` (stereo not given), for which the inhibition (at 20 µM) is 1% (inactive).

On to `CCCCOc1ccc(-c2cc(C(F)(F)F)c(C#N)c(SCC(=O)O)n2)cc1`, for which the inhibition (at 20 µM) was 79.3% (active).

On to `O=C1C=C(Nc2ccc(Cl)cc2)C(=O)N1c1ccc(Cl)cc1`, for which the inhibition (at 20 µM) was 54.8% (active).

For the compound `O=C(CCCn1c(=S)[nH]c2ccccc2c1=O)NCCSCc1ccccc1`, the inhibition (at 20 µM) is 1.5% (inactive).

`O=C(/C=C/c1ccco1)c1ccc(NC(=O)C23CC4CC(CC(C4)C2)C3)cc1`: the inhibition (at 20 µM) is 50.7% (active).

For `O=C(N/N=C/c1cc(Br)ccc1O)c1ccncc1`, the inhibition (at 20 µM) was 3.3% (inactive).

Turning to `CC(C)c1ccc(NC(=O)CCNS(=O)(=O)c2ccc3[nH]c(=O)oc3c2)cc1`, the inhibition (at 20 µM) is 2.1% (inactive).

With `CC(C)(C)n1nnnc1CN1CCN2CCCC2C1` (stereo not given), the inhibition (at 20 µM) is 1.1% (inactive).

Turning to `COC/C=C/C1=CC2=CC(=O)C(C)(OC(=O)c3ccco3)C(=O)C2=CO1` (stereo not given), for the setting “at 20 µM”, the inhibition is 51% (active).

As to `Cc1cc(C)n2cc(CSc3nncn3C)nc2n1`, the inhibition (at 20 µM) was -1.3% (inactive).

For the compound `CCn1c(SCC(=O)NC(C)C)nnc1-c1cccs1`, the inhibition (at 20 µM) is -1.3% (inactive).

For the compound `Cc1ccc(NC(=O)c2ccccc2NS(=O)(=O)c2ccc(Cl)s2)cc1`, the inhibition reads like this: (at 20 µM) 56.3% (inactive); under setting [1], 29%.

For the compound `O=C1NC(=S)/C(=C\c2ccc(-c3ccccc3Cl)o2)S1`, the inhibition is, setting by setting: (at 20 µM) 70.7% (inactive); under setting [1], 0.5%.

`O=C(O)c1ccccc1N/N=C/c1c(Sc2nnnn2-c2ccccc2)nc2ccccn2c1=O`: the inhibition (at 20 µM) was 80.8% (active) and the inhibition under setting [1] came out at 54.8%.

As to `N#Cc1c(N2CCCCC2)nc(N2CCCCC2)c2c1CCN(Cc1ccccc1)C2`, for the setting “at 20 µM”, the inhibition was 8.7% (inactive).

On to `Cc1ccc(C(=O)O)cc1-c1ccc(/C=C2\SC(=O)N(CC(=O)Nc3ccccc3)C2=O)o1`, for which the inhibition (at 20 µM) was 59.6% (active).

As for `CCN1CCN(Cc2c(O)ccc3c2O/C(=C\c2ccccc2)C3=O)CC1`, the inhibition (at 20 µM) is 67.8% (inactive) and the inhibition under setting [1] was determined as 22.1%.

Regarding `Cc1ccc(-c2nn(CCC(=O)O)cc2/C=C\C(=O)c2ccc(Br)cc2)cc1`, the inhibition (at 20 µM) was 48.6% (inactive).

On to `O=C1C=C(N2CCCCCC2)C2(CCCCC2)O1`, for which the inhibition (at 20 µM) was 0.8% (inactive).

Regarding `N#C/C(=C\c1ccc(N2CCCCC2)o1)C(=O)Nc1cccc(Br)c1`, the inhibition (at 20 µM) is 21.6% (inactive).

In the case of `Cc1c(O)c2c3c(cccc3c1O)C(=O)N(c1ccccc1)C2=O`, the inhibition was 57.9% (active) (at 20 µM) and 55.3% under setting [1].

Regarding `O=C(Cn1cccc1C(=O)c1ccccc1)NCc1ccc2c(c1)OCO2`, the inhibition (at 20 µM) was -0.1% (inactive).

For `O=C(CSc1n[nH]c(=O)[nH]c1=O)NC1CCCCC1`, the inhibition (at 20 µM) is -0.2% (inactive).

Consider `COc1ccc(-n2c(C)cc(/C=C3\C(=N)N4N=C(CC(=O)N5CCOCC5)SC4=NC3=O)c2C)cc1`, for which the inhibition (at 20 µM) was 20.1% (inactive).

Consider `O=C(O)CCCN1C(=O)/C(=C\c2ccco2)SC1=S`, for which the inhibition was 53% (inactive) (at 20 µM) and 3.5% under setting [1].

With `COc1ccc(OC)c(CNC(=O)CCSCc2ccc(F)cc2Cl)c1`, where the note is “at 20 µM”, the inhibition was 0% (inactive).

As to `Cc1c(N2C(=O)/C(=C\c3ccc(N(C)C)cc3)N(C)C2=S)c(=O)n(-c2ccccc2)n1C`, the inhibition is, setting by setting: (at 20 µM) 52.4% (active); under setting [1], 74.6%.

As to `O=C(N/N=C/c1cc([N+](=O)[O-])cc([N+](=O)[O-])c1O)/C(=C\c1cccs1)NC(=O)c1ccccc1`, the inhibition (at 20 µM) was 65% (active).

For `O=C(O)Cn1cc(/C=N/NC(=O)c2cc3cc(Br)ccc3o2)c2ccccc21`, the inhibition (at 20 µM) was 29.5% (inactive).

For `Cc1ccc(-c2cc(-c3ccco3)c3c(N)c(C(=O)NN)oc3n2)cc1`, the inhibition by setting is: (at 20 µM) 60.5% (inactive); under setting [1], 7.9%.

With `CCS(=O)(=O)C1=NN2C(=N)/C(=C\c3ccc(OC(=O)c4ccco4)c(OC)c3)C(=O)N=C2S1`, the inhibition (at 20 µM) is 34.9% (inactive).

`CC(=O)C1=C(c2ccccc2)NC(=O)NC1c1cccs1` (stereo not given): the inhibition (at 20 µM) is 0.1% (inactive).

As for `O=C(O)c1ccc(/C=C2\CCCc3c2nc2ccccc2c3C(=O)O)cc1`, the inhibition (at 20 µM) was 4.2% (inactive).

For the compound `CCCCN(CCCC)C(=O)c1cc2ccccc2c(=O)o1`, the inhibition (at 20 µM) is -1.7% (inactive).

In the case of `COC(=O)c1cc(S(=O)(=O)NCC2CCN(Cc3cccc(Cl)c3)CC2)c[nH]1`, the inhibition (at 20 µM) was -0.3% (inactive).

Turning to `CC(C)(C)OC(=O)N1CCC(c2c(C(=O)NC3CC3)cnn2-c2ccc(Cl)cc2)CC1`, where the note is “at 20 µM”, the inhibition was 3.6% (inactive).

As to `O=C(CCCN1C(=O)/C(=C/c2ccco2)SC1=S)Nc1ccccc1C(=O)O`, the inhibition is, setting by setting: (at 20 µM) 67.2% (inactive); under setting [1], 29.8%.
